This is an account of results in PubChem BioAssay (NCATS).

Test [1] can be described thus: qHTS profiling for inhibitors of Plasmodium falciparum (3D7) proliferation (AID 743322).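 Further: infected erythrocytes exposed to compound for 72 h before lysis; 100% = DMSO vehicle wells and 0% = 0.29 µM artemisinin.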 The settings on record: P. falciparum 3D7 proliferation; at 28.7 µM (top of the series). A digest of the protocol:
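Parasite DNA was quantified by SYBR Green I fluorescence (ex 485, em 535 nm) after overnight lysis in saponin/Triton buffer at room temperature. Cultures at 0.3% parasitemia and 2.5% hematocrit were first exposed to compound for 72 h at 37 C; signals were normalised to artemisinin (0.29 uM) and vehicle wells.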
(In general: qHTS replaces the single test concentration by a dilution series.)

Test [2] is described as follows: qHTS profiling for inhibitors of Plasmodium falciparum (DD2) proliferation (AID 743323; call rule not given here). Conditions: lower = more inhibition; at 28.7 µM (top of the series). The procedure, abridged: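 SYBR Green fluorescence (ex 485, em 535 nm) of lysed cultures gives parasite DNA content; wells normalized to artemisinin (0.29 uM) and DMSO controls. Infected red cells: 0.3% parasitemia, 2.5% hematocrit, 72 h, 37 C.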

Test [3] in a line: qHTS profiling for inhibitors of Plasmodium falciparum (HB3) proliferation (AID 743324).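 Further: 100% = DMSO vehicle wells and 0% = artemisinin-treated control wells.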 The settings on record: Plasmodium falciparum HB3 blood-stage proliferation; at 28.7 µM (top of the series). A digest of the protocol: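 SYBR Green fluorescence (485 ex/535 em) of lysed cultures, incubated overnight at room temperature in the dark, quantifies parasite DNA. Infected erythrocytes at 0.3% parasitemia and 2.5% hematocrit were exposed 72 h; values normalized to DMSO and 0.29 uM artemisinin controls.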

The next test deals with CP297. The experiment in a line: qHTS profiling for inhibitors of Plasmodium falciparum proliferation (AID 504749).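 Further: 0% = DMSO vehicle and full inhibition = artemisinin control; nearly all actives have a fitted effect of over 60% in size.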 The settings on record: P. falciparum in erythrocytes, SYBR Green DNA, 72 h; series mostly up to 28.7 µM. The procedure, abridged:
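In a 72 h erythrocytic culture (37 C, humidified, 5% CO2) at 2.5% hematocrit and 0.3% starting parasitemia, compounds were tested; SYBR Green I in detergent lysis buffer stained parasite DNA overnight.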

Test [4] has as its target Tumor susceptibility gene 101 protein (Homo sapiens) (UniProt Q99816). Kind of test: qHTS Assay for Iinhibitors of HIV-1 Budding by Blocking the Interaction of PTAP/TSG101: Hit Validation (AID 651600). Further: on the % scale 0 is the no-effect control and ±100 the full control effect; nearly all actives have a fitted effect of over 70% in size. A digest of the protocol: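 Tsg101 binding domain 10 uM + FITC-PTAP peptide 50 nM (final), 10 mM HEPES pH 7.5/0.15 M NaCl/0.01% Tween 20/3 mM EDTA/0.1 mM TCEP; 20 min RT; FP read, FITC filters.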

Test [5] concerns the target Lysosomal alpha-glucosidase (Homo sapiens) (UniProt P10253). The experiment in a line: Confirmation of Inhibitors and Activators of Purified Human alpha-Glucosidase (AID 2115; active means well fitted curve in either direction with a large enough effect). The procedure, abridged: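 Fluorogenic 4-MU-substrate hydrolysis (400 uM substrate, 4 nM human enzyme) over 20 min at room temperature, pH 5.0 citrate buffer plus 0.005% Tween-20; NaOH/glycine stop, then ex 365/em 440 nm read. Titration up to 77 uM; Hill-equation AC50, normalized to no-enzyme and full-activity controls.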

Test [6] in a line: NCATS anti-infectives library activity on HEK293 viability as a counter-qHTS vs the C. elegans viability qHTS (AID 1745854). Further: on the % scale 0 is the no-effect control and ±100 the full control effect. The procedure, abridged: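 CellTiter-Glo luminescence, read on a CCD imager, scored viability of HEK293 cells after 24 hr compound exposure at 37C. Library tested in several concentrations, 1:5 steps, up to 41.7 uM; digitonin served as control.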
Test [7] in a line: NCATS anti-infectives library activity on the primary C. elegans qHTS viability assay (AID 1745855; calls by dose curve). The procedure, abridged: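 Titration-based screen in worms: eggs hatched overnight in M9, L1 larvae fed TOP10 capsules in S medium with compound, incubated 21 °C for 7 days; fluorescent objects gated by size and intensity at days 0, 3 and 7.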
Test [8] is described as follows: Validation of Assay for Modulators of Lamin A Splicing (AID 1459; active means well fitted curve in the direction sought with a large enough effect in the signal ratio; the % refers to the signal ratio;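 further: cells exposed to compound for two days before reading; 0% is about no effect; ratio rise marks activators and ratio drop marks inhibitors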). A digest of the protocol:
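Readout: ratio of GFP (500-530 nm) to RFP (575-640 nm) total object intensity by 488 nm laser-scanning cytometry after 48 hrs. Cells were HeLa S3 clones carrying lamin A-EGFP minigene plus DsRed2 viability reporter; vehicle 0.5% DMSO final.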

Test [9] is described as follows: qHTS Assay for Modulators of Human Peripheral Myelin Protein 22 (PMP22) Expression/Activity (AID 1967; active means well fitted curve in the direction sought with a large enough effect in the signal ratio; the % refers to the signal ratio;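 further: 0% = untreated cells and 100% end not stated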). The procedure, abridged:
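Mouse MSC80 Schwann line, Pmp22 promoter–CBG68 reporter, EF-alpha–CBR internal control. 24h compound exposure, 37 °C/5% CO2, DMEM + 10% FBS. Readout: corrected green/red luminescence ratio, normalized to untreated cells; concentration-response curves fitted and classified.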

The nature of test [10]: Validation screen for small molecules that induce DNA re-replication in MCF 10A normal breast cells (AID 463097). Further: 0% is about no effect; nearly all actives have a fitted effect of over 60% in size. The procedure, abridged: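 250 MCF 10A cells/well; compound pin-transferred; 48 hr, 37 C, 5% CO2; Hoechst 40 min; imaged 405/500-530 nm. Hits = more high-intensity nuclei.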
Test [11] concerns the target M-phase phosphoprotein 8 (Homo sapiens) (UniProt Q99549). Kind of test: qHTS Validation Assay for Inhibitors for MPP8 Chromodomain Interactions with Methylated Histone Tails (AID 488949).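 Further: AlphaScreen signal from MPP8 chromodomain bound to biotinylated H3K9me3 peptide; top concentration of the series differs between compounds; on the % scale 0 is the no-effect control and ±100 the full control effect; nearly all actives have a fitted effect of over 55% in size.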 A digest of the protocol: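 AlphaScreen read-out: streptavidin donor and nickel chelate acceptor beads (final 10 ug/mL), 30 min in the dark at RT. Complex of 50 nM MPP8 and 50 nM b-H3(1-18)K9me3 peptide had been exposed to compounds for 30 min beforehand.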

Test [12] deals with Thyrotropin receptor (Homo sapiens) (UniProt P16473). Kind of test: qHTS Assay for Antagonists of the Thyroid Stimulating Hormone Receptor (AID 488980). Further: 0% is about no effect. A digest of the protocol:
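TSHR-HEK293 cells; 70 uM RO 20-1724 PDE inhibitor; compound + EC80 TSH (4 nM final); anti-cAMP cryptate antibody/cAMP-d2 in lysis buffer, 30 min RT; HTRF 665/620 nm read.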

A short description of test [13]: Validation screen for small molecules that induce DNA re-replication in SW480 colon adenocarcinoma cells (AID 504364). Further: 0% is about no effect. A digest of the protocol: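 Read-out: total Hoechst intensity of nuclei by fluorescence scanning imager; hits raise the fraction of nuclei with elevated DNA content. Cells received compound for 48 hr at 37 C before a 40 min stain.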
For test [14], the target named is Lysosomal acid glucosylceramidase (Homo sapiens) (UniProt P04062). The experiment in a line: Glucocerebrosidase-p2 (AID 348; in the data active means potency below about 10 µM; further: potency means the concentration at half of the fitted maximal effect). The settings on record: purified GBA, blue fluorogenic substrate, 40 min. The procedure, abridged:
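Normal human glucocerebrosidase (0.2 nM) with blue fluorogenic substrate (80 uM final) in citrate/phosphate pH 5.9 with 10mM sodium taurocholate, 0.01% tween-20; 40 min RT, NaOH/glycine stop; fluorescence Ex 365/Em 440; AC50 from a titration from 0.6 nM upwards.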

Records with an inconclusive call do not appear. The source made the active and inactive calls. Unless noted, the call rests on the fitted dose curve; in most records, active means well fitted curve in the direction sought with a large enough effect; inconclusive means small, poorly fitted or top-dose-only effect, or another doubt; inactive means no such curve, though single readings can be large; an effect the other way counts as inactive or inconclusive.

Thyrotropin receptor (Homo sapiens), sequence (P16473 whole entry, looked up): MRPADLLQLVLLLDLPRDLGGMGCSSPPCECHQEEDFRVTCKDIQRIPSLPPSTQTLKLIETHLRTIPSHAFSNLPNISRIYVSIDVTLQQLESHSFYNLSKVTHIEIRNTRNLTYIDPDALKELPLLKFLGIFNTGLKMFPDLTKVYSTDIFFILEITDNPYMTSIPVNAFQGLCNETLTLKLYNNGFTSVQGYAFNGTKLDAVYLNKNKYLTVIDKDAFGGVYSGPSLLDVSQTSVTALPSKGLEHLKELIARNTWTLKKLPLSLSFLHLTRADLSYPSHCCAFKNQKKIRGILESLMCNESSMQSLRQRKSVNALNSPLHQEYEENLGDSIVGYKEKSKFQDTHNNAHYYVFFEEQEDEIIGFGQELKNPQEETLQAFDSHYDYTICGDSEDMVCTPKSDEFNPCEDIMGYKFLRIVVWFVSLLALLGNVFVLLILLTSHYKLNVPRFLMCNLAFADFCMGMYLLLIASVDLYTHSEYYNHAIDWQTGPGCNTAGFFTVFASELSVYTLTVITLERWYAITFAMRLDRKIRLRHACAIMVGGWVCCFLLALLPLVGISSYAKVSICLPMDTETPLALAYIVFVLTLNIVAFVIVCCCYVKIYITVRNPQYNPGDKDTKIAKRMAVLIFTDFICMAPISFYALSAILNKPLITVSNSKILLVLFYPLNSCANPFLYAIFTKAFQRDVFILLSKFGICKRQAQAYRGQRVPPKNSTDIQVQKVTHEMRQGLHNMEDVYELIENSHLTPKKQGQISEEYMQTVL
Tumor susceptibility gene 101 protein (Homo sapiens), sequence (Q99816 whole entry, looked up, the tested form may be a part): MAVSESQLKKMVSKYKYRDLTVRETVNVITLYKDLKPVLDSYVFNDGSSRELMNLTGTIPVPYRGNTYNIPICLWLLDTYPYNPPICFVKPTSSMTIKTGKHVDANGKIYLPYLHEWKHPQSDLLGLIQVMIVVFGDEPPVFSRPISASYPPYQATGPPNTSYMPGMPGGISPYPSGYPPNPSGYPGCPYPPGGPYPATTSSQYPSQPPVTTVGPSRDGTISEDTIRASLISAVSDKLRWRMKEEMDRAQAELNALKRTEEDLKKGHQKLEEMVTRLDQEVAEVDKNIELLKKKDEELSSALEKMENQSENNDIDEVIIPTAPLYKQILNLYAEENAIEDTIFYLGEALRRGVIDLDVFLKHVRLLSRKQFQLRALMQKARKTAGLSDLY
M-phase phosphoprotein 8 (Homo sapiens), sequence (Q99549 whole entry, looked up): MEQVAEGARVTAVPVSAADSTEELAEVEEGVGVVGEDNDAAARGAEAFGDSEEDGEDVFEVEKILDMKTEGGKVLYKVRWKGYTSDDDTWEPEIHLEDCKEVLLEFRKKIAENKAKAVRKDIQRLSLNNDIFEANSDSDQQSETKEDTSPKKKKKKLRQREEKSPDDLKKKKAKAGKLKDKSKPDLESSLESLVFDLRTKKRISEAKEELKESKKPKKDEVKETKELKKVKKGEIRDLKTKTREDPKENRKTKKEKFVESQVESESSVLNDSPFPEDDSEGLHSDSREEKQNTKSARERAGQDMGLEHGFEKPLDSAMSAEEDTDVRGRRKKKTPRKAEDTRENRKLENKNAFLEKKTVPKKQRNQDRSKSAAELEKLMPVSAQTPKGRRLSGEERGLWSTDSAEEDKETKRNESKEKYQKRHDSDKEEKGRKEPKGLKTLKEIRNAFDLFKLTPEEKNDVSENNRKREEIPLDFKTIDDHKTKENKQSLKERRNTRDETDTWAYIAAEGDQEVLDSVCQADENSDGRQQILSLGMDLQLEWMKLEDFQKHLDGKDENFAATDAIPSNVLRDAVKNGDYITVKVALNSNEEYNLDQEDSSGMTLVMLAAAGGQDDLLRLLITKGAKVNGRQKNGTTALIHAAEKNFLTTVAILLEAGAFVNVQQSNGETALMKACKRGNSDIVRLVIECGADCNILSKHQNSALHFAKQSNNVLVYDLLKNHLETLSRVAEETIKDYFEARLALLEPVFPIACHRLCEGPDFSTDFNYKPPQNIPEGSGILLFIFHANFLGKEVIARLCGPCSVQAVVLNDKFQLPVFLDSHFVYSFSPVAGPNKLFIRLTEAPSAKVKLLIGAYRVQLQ
Lysosomal acid glucosylceramidase (Homo sapiens), sequence (P04062 whole entry, looked up): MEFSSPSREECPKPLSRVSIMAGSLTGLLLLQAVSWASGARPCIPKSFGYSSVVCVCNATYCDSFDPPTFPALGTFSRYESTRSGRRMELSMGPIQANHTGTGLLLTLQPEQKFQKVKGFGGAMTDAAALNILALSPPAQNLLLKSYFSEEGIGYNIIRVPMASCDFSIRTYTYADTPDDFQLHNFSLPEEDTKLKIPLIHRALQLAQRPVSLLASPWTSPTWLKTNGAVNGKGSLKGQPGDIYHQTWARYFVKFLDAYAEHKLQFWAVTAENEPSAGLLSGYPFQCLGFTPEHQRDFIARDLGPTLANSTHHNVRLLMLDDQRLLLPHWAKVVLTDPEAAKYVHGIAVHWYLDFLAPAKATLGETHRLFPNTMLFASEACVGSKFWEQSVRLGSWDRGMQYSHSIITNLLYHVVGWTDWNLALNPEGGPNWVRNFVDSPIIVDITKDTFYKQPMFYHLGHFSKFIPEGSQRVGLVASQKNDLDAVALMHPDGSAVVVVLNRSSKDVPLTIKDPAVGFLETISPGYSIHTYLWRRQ

Molecule `CCCCC[C@H]1C(=O)O[C@H](C)[C@H](NC(=O)c2cccc(NC=O)c2O)C(=O)O[C@@H](C)[C@@H]1OC(=O)CC(C)C` had a remaining parasite growth % (stronger effect = lower value) in [1] of 20.4%. This molecule showed an activity, percent of control in [2] of 8.53%. Besides, in test [3], the remaining proliferation (% of control), lower = more inhibition worked out at 6.18%.
Regarding `CCN1C[C@]2(COC)[C@H](O)C[C@H](OC)[C@]34C1C([C@H](OC)[C@H]23)[C@]1(OC(C)=O)C2[C@@H](OC(=O)c3ccccc3)C(O)(C[C@H]24)[C@@H](OC)[C@@H]1O`, the Potency result with CP297 was “inactive”.
Regarding `CC(C)C[C@H]1C(=O)N2CCCC2[C@]2(O)O[C@](NC(=O)[C@@H]3C=C4c5cccc6[nH]cc(c56)CC4N(C)C3)(C(C)C)C(=O)N12` (stereo not given in full), the result in [4] was inactive.
Take `O[C@H]1[C@H](O)[C@@H](O)CN2CC[C@H](O)[C@H]12`: in test [5], the outcome was inactive.
For the molecule `CCC(=O)CCCCC[C@@H]1NC(=O)[C@H]2CCCCN2C(=O)[C@H]([C@@H](C)CC)NC(=O)[C@H](Cc2cn(OC)c3ccccc23)NC1=O`, the Potency entry in test [6] and in test [7] was “inactive” throughout.
On to `CP(=O)(O)CCCN`, for which the outcome in test [8], in [9] and in test [12] was inactive. Moreover, the Potency entry in test [10], in [11] and in test [13] was “inactive” each time.
For `N[C@@H](CCP(=O)(O)O)C(=O)O`, the Potency in [14] was > 11.4 µM (inactive).
